Data taken from paper PMC7819943, “Rice protein-binding microarrays: a tool to detect cis-acting elements near promoter regions in rice”.
The full ranking holds about 39,000 sequences; the median of “fluorescence intensity (a.u.)” is about 4,300, and the highest 2% start at about 39,000. Only a selection was taken, and the highest values are over-represented in it overall.

target: T1, OsSMF1 (Oryza sativa, UniProt Q6ZLB0 1-436); assay: protein-binding microarray (RPBM); PBS, 2% BSA, 51.3 ng/ul salmon testes DNA, 50 uM zinc acetate, 200 nM TF, 25 C, 1 h; high values mean tight binding; settings: protein: recombinant; tags: N-terminal polyhistidine and DsRed monomer fusion (pET32a); chain copies: 2; label: CyDye5-dUTP incorporated in the synthesized complementary strand; 3' TTTTT single-stranded linker to array surface; dsDNA, one strand shown
T1 sequence: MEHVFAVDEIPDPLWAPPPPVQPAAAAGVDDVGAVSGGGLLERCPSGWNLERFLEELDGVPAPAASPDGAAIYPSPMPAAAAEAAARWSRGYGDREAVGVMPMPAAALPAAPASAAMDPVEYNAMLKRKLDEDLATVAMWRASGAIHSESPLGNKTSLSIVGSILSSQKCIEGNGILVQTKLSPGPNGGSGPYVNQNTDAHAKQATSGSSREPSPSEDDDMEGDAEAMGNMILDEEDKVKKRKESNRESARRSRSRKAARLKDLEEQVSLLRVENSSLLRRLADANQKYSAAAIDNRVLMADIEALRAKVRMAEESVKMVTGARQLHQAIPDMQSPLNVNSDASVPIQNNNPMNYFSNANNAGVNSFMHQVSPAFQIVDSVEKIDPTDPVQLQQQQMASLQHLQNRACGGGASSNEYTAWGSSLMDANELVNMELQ
Procedure, shortened: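 Using Ni–NTA, transcription factors fused N-terminally to polyhistidine and DsRed were purified after expression in E. coli BL21-CodonPlus. These were incubated at 200 nM with a blocked, double-stranded custom Agilent array for 1 h at 25 °C in a buffer containing 50 µM zinc acetate, and the array was washed. The binding signal is per-feature fluorescence intensity (arbitrary units) on an Axon 4000B scanner.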

Sequence	binding signal
AGAGAATTATGGAGAGGGGAGGGGAGGGGCAGCAAAAGAGCGGAGTCACCTAGTGCAG	4210 fluorescence intensity (a.u.)
TCTCCATAAGAGCACCCACCAACTCAGCCTCTCCTCCCATCGGAGTCACCTAGTGCAG	3340 fluorescence intensity (a.u.)
CCGGGAAGGGAGAGGGAGAGAGGAGTCGGGGCGAGAAGTGCGGAGTCACCTAGTGCAG	3500 fluorescence intensity (a.u.)
GTCAGTGTGGCCACGTCAGCATCCTCTCTTTTCCTCTCTTCGGAGTCACCTAGTGCAG	40800 fluorescence intensity (a.u.)
TTATGGACTGATATGGGCCGTTGGATTGGTTTCGGTTTTGCGGAGTCACCTAGTGCAG	5480 fluorescence intensity (a.u.)
GCCCAAAGAAAGAAGGAGGTGGACACGTGGGAGATCTGCGCGGAGTCACCTAGTGCAG	11200 fluorescence intensity (a.u.)
TGCCGCCGCCGTCGTCACCGTCGCCGCCTCCGTGCTCATGCGGAGTCACCTAGTGCAG	6030 fluorescence intensity (a.u.)
GTTGCAGAGCAGCTCGCGCCGCGCGCGTACACTCGCTTTGCGGAGTCACCTAGTGCAG	6780 fluorescence intensity (a.u.)
GGAGAAACAATATTCGTCATACATTTTGAACCAGATCAAGCGGAGTCACCTAGTGCAG	31700 fluorescence intensity (a.u.)
TGCTGCCTTTATCATCACCAAGAGCCACTACCTTGCCTTACGGAGTCACCTAGTGCAG	4370 fluorescence intensity (a.u.)
GCGCTGACGTGTCGCTATCCTACTGGAACACACCACGTCACGGAGTCACCTAGTGCAG	46500 fluorescence intensity (a.u.)
AAACGGATAAGTTAGTAAGTAATTTCTTCCCTCCTAATTTCGGAGTCACCTAGTGCAG	45900 fluorescence intensity (a.u.)
TATGAACACATATGTAGCATACGCTTAAATAGACGAAGACCGGAGTCACCTAGTGCAG	40500 fluorescence intensity (a.u.)
AAAGTCATGTCATCACGTATATATCACGTATACATATATACGGAGTCACCTAGTGCAG	4080 fluorescence intensity (a.u.)
GCAAGAGATCCGAGAAGAGCAACATAACCCACAGGCCGCTCGGAGTCACCTAGTGCAG	3720 fluorescence intensity (a.u.)
GCGCGCGCGTTCTCTAATCGAAGTCGATAGGATAGGAGGACGGAGTCACCTAGTGCAG	36900 fluorescence intensity (a.u.)
CACTCCAGAACCAAACGTTTGATGACTCTCTGCTTTTGCGCGGAGTCACCTAGTGCAG	4570 fluorescence intensity (a.u.)
GTGGTACACGCATGCTGACTAATTAAGACCGACAGAATCCCGGAGTCACCTAGTGCAG	3390 fluorescence intensity (a.u.)
TGATAATAATTATTTCTTGGTCTTTAAATTAAGGGTGATTCGGAGTCACCTAGTGCAG	14800 fluorescence intensity (a.u.)
GAGAGAAGATAGTAGTGGTAGTAGTAGCTGAGCTGTGTCACGGAGTCACCTAGTGCAG	3360 fluorescence intensity (a.u.)
ACCATCCGAGCTGTCAAGATCCGACGTGGGTTGTGAAGGCCGGAGTCACCTAGTGCAG	8700 fluorescence intensity (a.u.)

Sequence	binding signal
CGCGAAAGGCGTGAAACCAGTGCACGCATCACCCATCTCGCGGAGTCACCTAGTGCAG	3400 fluorescence intensity (a.u.)
AGTAACCGACTCCTTTCCAACGTGTTCCCCACGAAGCCGGCGGAGTCACCTAGTGCAG	4560 fluorescence intensity (a.u.)
TTTCGGGATCCGACACGGGCTGAATCCGGCCCATCCAAACCGGAGTCACCTAGTGCAG	37800 fluorescence intensity (a.u.)
CACCTATCCATCCATCCATGTGTGGTGTCGTGTCAGCGTTCGGAGTCACCTAGTGCAG	6950 fluorescence intensity (a.u.)
GCCGCTACAAACCGTGGGCAAGACGTGTCGCCATGGGAGCCGGAGTCACCTAGTGCAG	4560 fluorescence intensity (a.u.)
CCCTGCTCTGCCACGCCCGCCACCGTCTGCCGGCCTCTACCGGAGTCACCTAGTGCAG	4730 fluorescence intensity (a.u.)
GCAATGCATTTCAAATTCAGGACCCCATAGAGAAATCAACCGGAGTCACCTAGTGCAG	29200 fluorescence intensity (a.u.)
ATAGTGGTTTTGGCTGACGTGGCGCCTACGTGGCTAATTTCGGAGTCACCTAGTGCAG	19600 fluorescence intensity (a.u.)
CTCTAAATTTGTGCAGATGTGTCACCTAGATCCCTGAACTCGGAGTCACCTAGTGCAG	4340 fluorescence intensity (a.u.)
AAATAACAAAATTACAAGTTTAACATAAATATGTAATCACCGGAGTCACCTAGTGCAG	21200 fluorescence intensity (a.u.)
CTTCGGCCTTAGCTCCAAATCCGATGTAAATTTACCAAATCGGAGTCACCTAGTGCAG	61700 fluorescence intensity (a.u.)
CAAATGTTCTTTTGACGTATATGACCACATATTTGCAGTACGGAGTCACCTAGTGCAG	3520 fluorescence intensity (a.u.)
GGTGTGGAGGGGTTGGACCAGAGCACGACGACGGCGAGGACGGAGTCACCTAGTGCAG	45100 fluorescence intensity (a.u.)
CCACCGGAAACAGGGAAGAAGAGGGGTCGAGAAAGGGGAGCGGAGTCACCTAGTGCAG	4020 fluorescence intensity (a.u.)
AATGTTTGTAGCACGGGAGGCATACCACATACATACATTGCGGAGTCACCTAGTGCAG	3640 fluorescence intensity (a.u.)
TCCTCCTTCCTTCCACCTCACCCCAACCCCAACCCCAACCCGGAGTCACCTAGTGCAG	4080 fluorescence intensity (a.u.)
ATGGCTGTTGATTTTAATAGTGCAGGAGTGGTTTATAGCTCGGAGTCACCTAGTGCAG	4220 fluorescence intensity (a.u.)
ACATGGGCCGCAATCAGGTCACGTGGCTAGGCCTTGGGCCCGGAGTCACCTAGTGCAG	3230 fluorescence intensity (a.u.)
ACGATCGGTGACGACGAGCGACGACGCGGCATGAAGACGCCGGAGTCACCTAGTGCAG	3300 fluorescence intensity (a.u.)
GAGGTGGGGTGGCTTAGTGACCTCGTGTCGTAGATTGGATCGGAGTCACCTAGTGCAG	4900 fluorescence intensity (a.u.)
TAAATTTCAAATTCGTGCCACATAGGTCCTTTTCCTCACACGGAGTCACCTAGTGCAG	4670 fluorescence intensity (a.u.)
